Source: PubChem BioAssay AID1347426 (Functional Genomics Laboratory (NCATS/FGL), 2020)
About 1,400 (4.5%) of roughly 31,000 sequences were called active. Only a selection was taken, and actives are over-represented in it overall. Values without a mark were called inactive.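 How the source made its calls: active means median seed-adjusted z-score above 1 or below -1; inactive means the rest.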

test: Novel Modifiers of Survival Motor Neuron (SMN) Protein: Gene Identification via Genome-wide siRNA Screen; conditions: HEK293T SMN2-luciferase reporter, siRNA knockdown, 72 h; actives lie on both sides;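 further: luminescence tracks full-length SMN protein made from the SMN2 reporter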
Outline: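 Each of three siRNAs per gene is reverse-transfected (1 pmol) into reporter HEK293T cells whose luciferase output tracks SMN protein level. After 72 h culture, ONE-Glo luminescence is control-normalized, log10-transformed and MAD-standardized; Common Seed Analysis deprioritizes seed-driven hits.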

Sequence | median seed-adjusted z-score
CCUAAAUGAUCGCAAAGUATT against PABPC1 | -0.126
GUGCUUUGGUGGUACUAUUTT against ELOVL2 | -0.456
GAGCGAGUCUACAAGUGUATT against REST | 0.416
CCCUACAUGUGAACAACGATT against PRPF8 | -1.54 (active)
GGACUACUAUGCCACUGCUTT against SSTR4 | -0.00217
GCUUCUGAAAUGAACCGAATT against DDHD2 | 0.447
AAAGAAUCAUUGUGAAAGATT against PARVA | 0.0852
CCCAUAUUCGGAUCCAGAATT against PTPN6 | -0.515
GGCCUACAACGAAAGUGAATT against CAMKK1 | 0
GGAAUGGUUUAAAAUAGAATT against NUDT3 | 0.674
GCACCAUAGUGACACUGAATT against IFNAR2 | -0.219
GUAUGUUCCACAUAAUGAATT against CYP19A1 | -0.321
CCAGCGAGCUGAUCCUCAATT against MYCN | 0.00242
CAAGUUCUAUCACUCCUUUTT against IRX2 | -0.409
CAAGAAUGUUACUAACAAUTT against TPM4 | -0.407
GGACUUUGGUGUGAAUGAATT against ANXA1 | -0.114
GGAUAUCAAUCGAGUACAATT against PIK3R3 | -1.88 (active)
GCUGUGAGAUUUACUCUGATT against ALAS1 | -1.15 (active)
AGAUUACGUUGAAGAACGATT against GNGT1 | -0.0382
GGUGGUUGCUGUAUAUGGATT against KCTD9 | 1.31 (active)
CUAUAAGUCUAGUAGCAAATT against WNK2 | 0.212
CACUAAUCGUGAGCAUGGATT against XRCC5 | -1.11 (active)
GCCCUGAACAAGUUGCUCATT against TRPV6 | -0.511

Sequence | median seed-adjusted z-score
CACUAGUUUUGUUAGCGAATT against ATP13A4 | -1.09 (active)
CAUAGUCCUUGGACAUGUATT against TDRD9 | 0.0754
AGAGAAUCCAGGAUCAGAATT against CHIT1 | -0.578
GAAUUGCUGAUAAACCUAUTT against SMNDC1 | -1.54 (active)
AGAUCGUGGUGCAUCCAUATT against ELA1 | 0.687
CCCAAUCAGUAAGAACCAATT against CEACAM1 | -0.211
CACUAAUGGAUAUUGCCUATT against BMI1 | 0
GACUUAACCAAGAGACGUATT against THOC2 | -1.22 (active)
CGAACGAGCUAUCACAGAATT against TFB1M | 0.172
GAUAAUUCCAUGACAUUAUTT against CYP39A1 | 0.196
GCUCGAUUAACAAAAUAUATT against SLC30A5 | 0.401
ACUGGGCUCUCUUUACCUATT against DBNL | 0.398
CUCUUUGACGUGUCUCAUATT against AMT | -0.506
GAUCAAUUACGAAAUCUCATT against MED30 | -2.06 (active)
CGCACGCUCUUCAAAUUCUTT against ADRA2A | -0.65
GCAACCACCUAUAUCCUCATT against P2RY10 | -0.432
GCUCAGCUCUGGUACUUUATT against GTF2H4 | -0.261
CCUCAAGCCUGUAGAAGAATT against SMNDC1 | -1.54 (active)
GCAACUUCAUUUCUCAUCUTT against CA6 | 0.349
GAAUCAGAAUACGUAGGAATT against PCDHA2 | 0.803
CAGACAUGAAGUAUAAGAATT against TCEA2 | 0.552
AGUUCAUUCUGACAGAUGATT against VDR | -0.031
GCAUCAGCAUGUCGGUGGATT against ARID3A | -1.11 (active)

Sequence | median seed-adjusted z-score
GGUGGUAUCCUGUUCACAATT against TM9SF4 | -0.0191
CGGUGCUGUUCGUCGUCUATT against GJD3 | -0.251
GGAGAGCUGUUGGUACUUUTT against TAAR9 | -1.07 (active)
GGUGUUGUCUUGAGGUACATT against ADAMTS1 | 0.173
GGACUUUAUUCGGAAGCUUTT against DAPK2 | 0.268
CCUUGUCACAGGUCAAUCATT against VWF | 0.159
CCUACUCAAUGUGAUAUAUTT against ADAMDEC1 | 0.0106
GGCUAUAAUAGACACGAGATT against CDH6 | 0
ACCUGACCGUGUCGCUAUATT against DHRSX | -0.686
GGCUAUACAUGGAUAGCAATT against SLITRK1 | 0.215
CGCUUCAAGAGGUUCGGAATT against MLPH | -1.2 (active)
CCGAAUGAAUGGUGAUAAATT against TUSC3 | 0.138
GCCUAGAGGACUACAAGAATT against FZD8 | -0.177
CCAACUACCUGAACGAUGATT against U2AF2 | 2.14 (active)
GGCAAGUUCUCCUUCGACATT against ALDH3B1 | 0.148
GAUAGGAUGUGACAAUGAATT against ING2 | 0.126
GGAUAUGCCUUAGAUUACATT against PRTFDC1 | 0.493
GGAAUACAUCAGAAUGGUATT against ITCH | 0.199
AGACAGUGUGGGUCCUGGATT against CD300E | 0.337
GAUGAUACCAGGCAUAUAATT against USP15 | -0.405
GAGUCUAUCUUGAUAAUCUTT against PPWD1 | -0.341
AGAUUAAGGAUAUGGAUGATT against CHRNA9 | -0.454
GCCGCCAAGUAAAGCCUUATT against HSPB1 | 0.693
